Laboratory results from the supplement of paper PMC6992640.

Columns and labels:
Test in all cases: cell viability of combination (% of vehicle); higher = less cytotoxic
Conditions in all cases: 1 µM; 72 h; partner dose: 10 nM
HCI01 [1] = system: HCI01 (cells of a triple-negative basal-like breast cancer xenograft)
Method: (§1)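 PDX cells were treated for 72 h with each drug at 1 µM plus carfilzomib (10 nM; 100 nM for WHIM2). Luciferase viability is expressed as percent of vehicle.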

UCD52 [2] = system: UCD52 (cells of a triple-negative basal-like breast cancer xenograft)
Method: as §1

WHIM30 = system: WHIM30 (cells of a triple-negative basal-like breast cancer xenograft)
Method: as §1

HCI01 [3] = system: HCI01; remark: listed apart in the source
Method: (§2)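 PDX cells were treated for 72 h with each drug at 1 µM plus afatinib (10 nM; 1 µM for WHIM30). Luciferase viability is expressed as percent of vehicle.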

UCD52 [4] = system: UCD52; remark: listed apart in the source
Method: as §2

WHIM2 = system: WHIM2 (cells of a triple-negative basal-like breast cancer xenograft)
Method: as §2

Compound: Cc1ccc(C(=O)N(CCCN)C(c2nc3cc(Cl)ccc3c(=O)n2Cc2ccccc2)C(C)C)cc1 (stereo unspecified) + CC(C)C[C@H](NC(=O)[C@H](CCc1ccccc1)NC(=O)CN1CCOCC1)C(=O)N[C@@H](Cc1ccccc1)C(=O)N[C@@H](CC(C)C)C(=O)[C@@]1(C)CO1 [Carfilzomib]
- cell viability of combination (HCI01 [1]): 88.6
- cell viability of combination (UCD52 [2]): 42.9

Compound: CN(C)CCOc1ccc(C(=C(CCCl)c2ccccc2)c2ccccc2)cc1.O=C(O)CC(O)(CC(=O)O)C(=O)O [Toremifene Citrate] + CC(C)C[C@H](NC(=O)[C@H](CCc1ccccc1)NC(=O)CN1CCOCC1)C(=O)N[C@@H](Cc1ccccc1)C(=O)N[C@@H](CC(C)C)C(=O)[C@@]1(C)CO1 [Carfilzomib]
- cell viability of combination (HCI01 [1]): 103
- cell viability of combination (UCD52 [2]): 70.2

Compound: CCc1c(Cl)c(O)c(Cl)c(O)c1C(=O)OC1C(C)OC(OCC2=CC=CCC(O)C(C)=CC(CC)C(OC3OC(C)(C)C(OC(=O)C(C)C)C(O)C3O)C(C)=CC(C)=CCC(C(C)O)OC2=O)C(OC)C1O (stereo unspecified) [Fidaxomicin] + CC(C)C[C@H](NC(=O)[C@H](CCc1ccccc1)NC(=O)CN1CCOCC1)C(=O)N[C@@H](Cc1ccccc1)C(=O)N[C@@H](CC(C)C)C(=O)[C@@]1(C)CO1 [Carfilzomib]
- cell viability of combination (HCI01 [1]): 92.5
- cell viability of combination (UCD52 [2]): 62.7

Compound: CNC1CCC(c2ccc(Cl)c(Cl)c2)c2ccccc21.Cl (stereo unspecified) [Sertraline HCl] + CC(C)C[C@H](NC(=O)[C@H](CCc1ccccc1)NC(=O)CN1CCOCC1)C(=O)N[C@@H](Cc1ccccc1)C(=O)N[C@@H](CC(C)C)C(=O)[C@@]1(C)CO1 [Carfilzomib]
- cell viability of combination (HCI01 [1]): 72.1
- cell viability of combination (UCD52 [2]): 61.1

Compound: CCCCCCCCOc1ccccc1C(=O)Nc1ccc(C(=O)OCC[N+](C)(CC)CC)cc1.[Br-] [Otilonium Bromide] + CC(C)C[C@H](NC(=O)[C@H](CCc1ccccc1)NC(=O)CN1CCOCC1)C(=O)N[C@@H](Cc1ccccc1)C(=O)N[C@@H](CC(C)C)C(=O)[C@@]1(C)CO1 [Carfilzomib]
- cell viability of combination (HCI01 [1]): 81.5
- cell viability of combination (UCD52 [2]): 67

Compound: Clc1ccc(COC(Cn2ccnc2)c2ccc(Cl)cc2Cl)cc1.O=[N+]([O-])O (stereo unspecified) [Econazole nitrate] + CC(C)C[C@H](NC(=O)[C@H](CCc1ccccc1)NC(=O)CN1CCOCC1)C(=O)N[C@@H](Cc1ccccc1)C(=O)N[C@@H](CC(C)C)C(=O)[C@@]1(C)CO1 [Carfilzomib]
- cell viability of combination (HCI01 [1]): 89.1
- cell viability of combination (UCD52 [2]): 59.8

Compound: CC(=O)c1cc2c(o1)C(=O)c1ccccc1C2=O [Napabucasin] + CC(C)C[C@H](NC(=O)[C@H](CCc1ccccc1)NC(=O)CN1CCOCC1)C(=O)N[C@@H](Cc1ccccc1)C(=O)N[C@@H](CC(C)C)C(=O)[C@@]1(C)CO1 [Carfilzomib]
- cell viability of combination (HCI01 [1]): 22.6
- cell viability of combination (UCD52 [2]): 15.7

Compound: COC1=C(OC)C(=O)C(CCCCCCCCCCO)=C(C)C1=O [Idebenone] + CC(C)C[C@H](NC(=O)[C@H](CCc1ccccc1)NC(=O)CN1CCOCC1)C(=O)N[C@@H](Cc1ccccc1)C(=O)N[C@@H](CC(C)C)C(=O)[C@@]1(C)CO1 [Carfilzomib]
- cell viability of combination (HCI01 [1]): 82.8
- cell viability of combination (UCD52 [2]): 62

Compound: C=C1C(=CC=C2CCCC3(C)C2CCC3C(C)CCCC(C)C)CC(O)CC1O (stereo unspecified) [Alfacalcidol] + CC(C)C[C@H](NC(=O)[C@H](CCc1ccccc1)NC(=O)CN1CCOCC1)C(=O)N[C@@H](Cc1ccccc1)C(=O)N[C@@H](CC(C)C)C(=O)[C@@]1(C)CO1 [Carfilzomib]
- cell viability of combination (HCI01 [1]): 55.4
- cell viability of combination (UCD52 [2]): 41

Compound: Oc1c(Cl)cc(Cl)c2cccnc12 [Chloroxine] + CC(C)C[C@H](NC(=O)[C@H](CCc1ccccc1)NC(=O)CN1CCOCC1)C(=O)N[C@@H](Cc1ccccc1)C(=O)N[C@@H](CC(C)C)C(=O)[C@@]1(C)CO1 [Carfilzomib]
- cell viability of combination (HCI01 [1]): 79.4
- cell viability of combination (UCD52 [2]): 62.4
- cell viability of combination (WHIM30): 19

Compound: CNCCC(Oc1ccc(C(F)(F)F)cc1)c1ccccc1.Cl (stereo unspecified) [Fluoxetine HCl] + CC(C)C[C@H](NC(=O)[C@H](CCc1ccccc1)NC(=O)CN1CCOCC1)C(=O)N[C@@H](Cc1ccccc1)C(=O)N[C@@H](CC(C)C)C(=O)[C@@]1(C)CO1 [Carfilzomib]
- cell viability of combination (HCI01 [1]): 72.4
- cell viability of combination (UCD52 [2]): 52.6
- cell viability of combination (WHIM30): 16.3

Compound: CC[C@@H]1/C=C(\C)C[C@H](C)C[C@H](OC)[C@H]2O[C@@](O)(C(=O)C(=O)N3CCCC[C@H]3C(=O)O[C@H](/C(C)=C/[C@@H]3CC[C@H](Cl)[C@H](OC)C3)[C@H](C)[C@@H](O)CC1=O)[C@H](C)C[C@@H]2OC [Pimecrolimus] + CC(C)C[C@H](NC(=O)[C@H](CCc1ccccc1)NC(=O)CN1CCOCC1)C(=O)N[C@@H](Cc1ccccc1)C(=O)N[C@@H](CC(C)C)C(=O)[C@@]1(C)CO1 [Carfilzomib]
- cell viability of combination (HCI01 [1]): 95.7
- cell viability of combination (UCD52 [2]): 49.2
- cell viability of combination (WHIM30): 11.7

Compound: CCOc1nc2cccc(C(=O)OC(C)OC(=O)OC3CCCCC3)c2n1Cc1ccc(-c2ccccc2-c2nn[nH]n2)cc1 (stereo unspecified) [Candesartan Cilexetil] + CC(C)C[C@H](NC(=O)[C@H](CCc1ccccc1)NC(=O)CN1CCOCC1)C(=O)N[C@@H](Cc1ccccc1)C(=O)N[C@@H](CC(C)C)C(=O)[C@@]1(C)CO1 [Carfilzomib]
- cell viability of combination (HCI01 [1]): 77.5
- cell viability of combination (UCD52 [2]): 61.4
- cell viability of combination (WHIM30): 18.9

Compound: Cc1cn(-c2cc(NC(=O)c3ccc(C)c(Nc4nccc(-c5cccnc5)n4)c3)cc(C(F)(F)F)c2)cn1 [Nilotinib(AMN-107)] + CC(C)C[C@H](NC(=O)[C@H](CCc1ccccc1)NC(=O)CN1CCOCC1)C(=O)N[C@@H](Cc1ccccc1)C(=O)N[C@@H](CC(C)C)C(=O)[C@@]1(C)CO1 [Carfilzomib]
- cell viability of combination (HCI01 [1]): 69.1
- cell viability of combination (UCD52 [2]): 45.7
- cell viability of combination (WHIM30): 22.2

Compound: Cc1c(-c2ccc(O)cc2)n(Cc2ccc(OCCN3CCCCCC3)cc2)c2ccc(O)cc12.Cl [Bazedoxifene HCl] + CC(C)C[C@H](NC(=O)[C@H](CCc1ccccc1)NC(=O)CN1CCOCC1)C(=O)N[C@@H](Cc1ccccc1)C(=O)N[C@@H](CC(C)C)C(=O)[C@@]1(C)CO1 [Carfilzomib]
- cell viability of combination (HCI01 [1]): 107
- cell viability of combination (UCD52 [2]): 64.4
- cell viability of combination (WHIM30): 11.3

Compound: COC(=O)C1=C(C)NC(C)=C(C(=O)OC2CCCN(Cc3ccccc3)C2)C1c1cccc([N+](=O)[O-])c1.Cl (stereo unspecified) [Benidipine HCl] + CN(C)C/C=C/C(=O)Nc1cc2c(Nc3ccc(F)c(Cl)c3)ncnc2cc1O[C@H]1CCOC1 [Afatinib]
- cell viability of combination (HCI01 [3]): 53.4
- cell viability of combination (UCD52 [4]): 79.2
- cell viability of combination (WHIM2): 51.4

Compound: C=C(c1ccc(C(=O)O)cc1)c1cc2c(cc1C)C(C)(C)CCC2(C)C [Bexarotene] + CC(C)C[C@H](NC(=O)[C@H](CCc1ccccc1)NC(=O)CN1CCOCC1)C(=O)N[C@@H](Cc1ccccc1)C(=O)N[C@@H](CC(C)C)C(=O)[C@@]1(C)CO1 [Carfilzomib]
- cell viability of combination (HCI01 [1]): 71.8
- cell viability of combination (UCD52 [2]): 79.6
- cell viability of combination (WHIM30): 25.7

Compound: CC[C@@]1(O)C(=O)OCc2c1cc1n(c2=O)Cc2cc3c(CN(C)C)c(O)ccc3nc2-1 [Topotecan] + CC(C)C[C@H](NC(=O)[C@H](CCc1ccccc1)NC(=O)CN1CCOCC1)C(=O)N[C@@H](Cc1ccccc1)C(=O)N[C@@H](CC(C)C)C(=O)[C@@]1(C)CO1 [Carfilzomib]
- cell viability of combination (HCI01 [1]): 56.9
- cell viability of combination (UCD52 [2]): 57.9
- cell viability of combination (WHIM30): 7.16

Compound: COC(=O)NC(C(=O)N1CCCC1c1ncc(-c2ccc(-c3ccc(-c4cnc(C5CCCN5C(=O)C(NC(=O)OC)C(C)C)[nH]4)cc3)cc2)[nH]1)C(C)C (stereo unspecified) + CC(C)C[C@H](NC(=O)[C@H](CCc1ccccc1)NC(=O)CN1CCOCC1)C(=O)N[C@@H](Cc1ccccc1)C(=O)N[C@@H](CC(C)C)C(=O)[C@@]1(C)CO1 [Carfilzomib]
- cell viability of combination (HCI01 [1]): 70.8
- cell viability of combination (UCD52 [2]): 60.4
- cell viability of combination (WHIM30): 25.3

Compound: CC(C)(C)c1ccc(C(=O)CCCN2CCC(OC(c3ccccc3)c3ccccc3)CC2)cc1 [Ebastine] + CN(C)C/C=C/C(=O)Nc1cc2c(Nc3ccc(F)c(Cl)c3)ncnc2cc1O[C@H]1CCOC1 [Afatinib]
- cell viability of combination (HCI01 [3]): 48.2
- cell viability of combination (UCD52 [4]): 70.1
- cell viability of combination (WHIM2): 50.3

Compound: CN1CCN(c2ccc(C(=O)/N=c3\[nH][nH]c4ccc(Cc5cc(F)cc(F)c5)cc34)c(NC3CCOCC3)c2)CC1 [Entrectinib] + CC(C)C[C@H](NC(=O)[C@H](CCc1ccccc1)NC(=O)CN1CCOCC1)C(=O)N[C@@H](Cc1ccccc1)C(=O)N[C@@H](CC(C)C)C(=O)[C@@]1(C)CO1 [Carfilzomib]
- cell viability of combination (HCI01 [1]): 90.7
- cell viability of combination (UCD52 [2]): 45
- cell viability of combination (WHIM30): 10.1

Compound: CCOc1nc2cccc(C(=O)OC(C)OC(=O)OC3CCCCC3)c2n1Cc1ccc(-c2ccccc2-c2nn[nH]n2)cc1 (stereo unspecified) [Candesartan Cilexetil] + CN(C)C/C=C/C(=O)Nc1cc2c(Nc3ccc(F)c(Cl)c3)ncnc2cc1O[C@H]1CCOC1 [Afatinib]
- cell viability of combination (HCI01 [3]): 55.5
- cell viability of combination (UCD52 [4]): 74.5
- cell viability of combination (WHIM2): 50.8

Compound: COC(=O)C1=C(C)NC(C)=C(C(=O)OC2CCCN(Cc3ccccc3)C2)C1c1cccc([N+](=O)[O-])c1.Cl (stereo unspecified) [Benidipine HCl] + CC(C)C[C@H](NC(=O)[C@H](CCc1ccccc1)NC(=O)CN1CCOCC1)C(=O)N[C@@H](Cc1ccccc1)C(=O)N[C@@H](CC(C)C)C(=O)[C@@]1(C)CO1 [Carfilzomib]
- cell viability of combination (HCI01 [1]): 106
- cell viability of combination (UCD52 [2]): 57.7
- cell viability of combination (WHIM30): 13.6

Compound: COc1ccc2cc1Oc1ccc(cc1)CC1c3c(cc4c(c3Oc3cc5c(cc3OC)CCN(C)C5C2)OCO4)CCN1C (stereo unspecified) [Cepharanthine] + CC(C)C[C@H](NC(=O)[C@H](CCc1ccccc1)NC(=O)CN1CCOCC1)C(=O)N[C@@H](Cc1ccccc1)C(=O)N[C@@H](CC(C)C)C(=O)[C@@]1(C)CO1 [Carfilzomib]
- cell viability of combination (HCI01 [1]): 76.2
- cell viability of combination (UCD52 [2]): 45.8
- cell viability of combination (WHIM30): 9.41

Compound: COc1cccc2c1C(=O)c1c(O)c3c(c(O)c1C2=O)CC(O)(C(=O)CO)CC3OC1CC(N)C(O)C(C)O1 (stereo unspecified) [Doxorubicin] + CC(C)C[C@H](NC(=O)[C@H](CCc1ccccc1)NC(=O)CN1CCOCC1)C(=O)N[C@@H](Cc1ccccc1)C(=O)N[C@@H](CC(C)C)C(=O)[C@@]1(C)CO1 [Carfilzomib]
- cell viability of combination (HCI01 [1]): 55.4
- cell viability of combination (UCD52 [2]): 28.3
- cell viability of combination (WHIM30): 8.32
